This is a sample that favours compounds with a hit; in the whole collection about 1.3% have one here.
COUP-TFII inh: inhibitors of human COUP-TFII (NR2F2); hit rate 0.7% among 370,000; P24468; HEK293T NGFI-A luciferase reporter, luminescence; inhibition, % at 8.6 µM;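 active = inhibition above a per-plate cutoff, mean inhibition of test wells between control levels plus 3 SD, cut at about 38% in these data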;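 note: cells cotransfected with COUP-TFII expression vector driving the NGFI-A reporter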
Target sequence (P24468 whole entry, looked up): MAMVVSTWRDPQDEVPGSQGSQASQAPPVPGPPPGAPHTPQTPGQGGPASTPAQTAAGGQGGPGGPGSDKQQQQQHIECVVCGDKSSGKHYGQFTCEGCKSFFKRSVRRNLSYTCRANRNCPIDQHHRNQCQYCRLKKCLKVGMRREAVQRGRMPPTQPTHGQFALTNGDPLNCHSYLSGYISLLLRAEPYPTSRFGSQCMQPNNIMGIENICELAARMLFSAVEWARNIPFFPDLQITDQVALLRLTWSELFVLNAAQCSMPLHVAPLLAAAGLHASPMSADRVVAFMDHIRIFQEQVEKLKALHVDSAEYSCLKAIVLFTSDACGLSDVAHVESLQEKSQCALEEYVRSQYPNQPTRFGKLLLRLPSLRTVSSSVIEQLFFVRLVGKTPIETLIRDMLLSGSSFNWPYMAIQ
NR5A2 inv ag: suppresses constitutive activity of human LRH-1. HEK293T StAR-luciferase reporter, LRH-1 transfected, 24 h. O00482. inhibition, % at 3.6 µM. AID 602396. hit rate 0.13% among 360,000;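 active = inhibition above the mean inhibition of all tested compounds plus 3 SD, cut at about 73% in these data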
Gli-Sufu block: blocks Gli-Sufu signaling in a luciferase reporter; Sufu-KO-LIGHT fibroblasts, Gli luciferase reporter luminescence; inhibition, % at 5 µM; hit rate 0.74% among 340,000;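 active = inhibition above about 55%, limit read from the data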
SRC1 inh: inhibitors of human steroid receptor coactivator 1 (SRC1). HEK293 GAL4-SRC1 luciferase reporter, luminescence. inhibition, % at 3.6 µM. hit rate 0.12% among 360,000. AID 588354;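 active = inhibition above the campaign mean plus 3 SD, with each screening campaign given its own cutoff, cut at about 60% in these data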
NCOA3 inh: inhibits human SRC3 coactivator | inhibition, % at 3.6 µM | HEK293 GAL4-SRC3 luciferase reporter, luminescence | Q9Y6Q9 | hit rate 0.17% among 360,000 | AID 588352;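 active = inhibition above a per-campaign cutoff, the mean of all compounds plus 3 SD, cut at about 60% in these data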;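 note: higher means less SRC3-driven luciferase light from the GAL4 reporter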
NCOA2 inhibitor: inhibits human steroid receptor coactivator 2; Q15596; hit rate 0.17% among 370,000; inhibition, % at 9 µM; HEK293 GAL4-SRC2 luciferase reporter, luminescence; AID 651957;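 active = inhibition above the mean inhibition of all tested compounds plus 3 SD, set per campaign, cut at about 52% in these data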
Gli-Sufu confirm: confirmation of Gli-SUFU pathway antagonists. shares compounds with Gli-Sufu block. Sufu-KO-LIGHT cells, Gli luciferase reporter, luminescence. inhibition, % at 5 µM. hit rate 40% among 2,500;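 active = mean inhibition at 5 µM reaching about 45%, limit read from the data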
SufuKO cytotox: counter-screen for Gli-SUFU antagonists: cytotoxicity. shares compounds with Gli-Sufu block. cytotoxicity, % at 5 µM. Sufu-KO-LIGHT cells cytotoxicity, ATP luminescence. AID 651994. hit rate 32% among 2,500;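 active = mean cytotoxicity at 5 µM above about 25%, limit read from the data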;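 note: cells exposed to compound overnight for roughly 16 to 18 hours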
Wnt3a cs: Wnt3a reporter inhibition counter-screen; shares compounds with Gli-Sufu block; hit rate 20% among 2,500; AID 651995; Wnt-LIGHT cells, Wnt3a-driven luciferase reporter, luminescence; inhibition, % at 6.25 µM;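 active = mean inhibition above about 25%, limit read from the data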
Of the large screens only hits and unclear results are named; the others gave an inactive call (follow-up assays come after a bar, where shown).

O=C(Cc1c[nH]c2ccccc12)Nc1ccc(Nc2ccncc2)cc1	none (no result: NR5A2 inv ag, Gli-Sufu block, SRC1 inh, NCOA3 inh)
Cc1sc2ncnc(N3CCN(S(=O)(=O)c4ccc(C(C)(C)C)cc4)CC3)c2c1C	none | Gli-Sufu confirm 61 | SufuKO cytotox 25 | Wnt3a cs inactive
CCN(CC)CCNc1ccc(C)c2sc3ccc(O)cc3c(=O)c12	Gli-Sufu block 67, SRC1 inh 63, NCOA3 inh 64 | Gli-Sufu confirm 69 | SufuKO cytotox inactive | Wnt3a cs inactive
Cc1cc(N2CCC(C)CC2)nc2ccccc12	none (no result: NR5A2 inv ag, Gli-Sufu block, SRC1 inh, NCOA3 inh, NCOA2 inhibitor)
Nc1ccn([C@@H]2O[C@H](C(=O)N[C@H](Cc3ccccc3)C(=O)N[C@H]3CCCCNC3=O)[C@@H](O)[C@H]2O)c(=O)n1	none (no result: NR5A2 inv ag, Gli-Sufu block, SRC1 inh, NCOA3 inh)
COC(=O)[C@]12C[C@H](CC(=O)NCc3ccccc3)C(=O)N(Cc3ccccc3)C1=C[C@H](C(C)(C)C)O[C@@H]2C	none (no result: NR5A2 inv ag, Gli-Sufu block, SRC1 inh, NCOA3 inh)
C=CCN1C(=O)c2n[nH]c(C(C)C)c2C1c1ccccc1 (stereo not drawn)	none (no result: NR5A2 inv ag, Gli-Sufu block, SRC1 inh, NCOA3 inh)
Cc1ccc(NC(=O)Cc2nn(C)c(=O)c3ccccc23)cc1F	Gli-Sufu block 66.7 | Gli-Sufu confirm 66.4 | SufuKO cytotox 29.2 | Wnt3a cs inactive
Cc1ccc(-n2nc3c(=O)n(CC(=O)NCCCc4ccccc4)nc(C)c3c2C)cc1	none
COc1ccc2nc3ccccc3nc2c1NC(=O)c1ccc(Cl)cc1Cl	Gli-Sufu block 71.4 | Gli-Sufu confirm inactive | SufuKO cytotox inactive | Wnt3a cs inactive
COC(=O)Nc1ccc(S(=O)(=O)N2CCCCC2C(=O)NCc2ccco2)cc1 (stereo not drawn)	none
COC(=O)[C@@]12CCCCC=C1N(CCc1ccc(Cl)cc1)C(=O)[C@H]2CC(=O)NCc1cccc2ccccc12	none (no result: NR5A2 inv ag, Gli-Sufu block, SRC1 inh, NCOA3 inh)
CCOc1ccc(NC(=S)NNc2ccnc3cc(Cl)ccc23)cc1	Gli-Sufu block 55.7 | Gli-Sufu confirm 65.5 | SufuKO cytotox inactive | Wnt3a cs inactive
c1ccc(-c2cn(-c3ccccc3)c3[n+]2CCS3)cc1	Gli-Sufu block 64.7 | Gli-Sufu confirm 64.3 | SufuKO cytotox 26.5 | Wnt3a cs inactive
Cc1[nH]c2ccccc2c1[C@H]1[C@@H](CC#N)C1(C)C	none | Gli-Sufu confirm inactive | SufuKO cytotox inactive | Wnt3a cs inactive
CSCCC(NS(=O)(=O)c1ccc(Br)cc1)C(=O)OCC(=O)NC1CC1 (stereo not drawn)	none | Gli-Sufu confirm inactive | SufuKO cytotox inactive | Wnt3a cs inactive
CSc1nc(O)c(/C=C2\C=Nc3ccccc32)[nH]1	none
Cc1ncc(CO)c(/C=N/NC(=O)c2cc(Br)ccc2O)c1O	Gli-Sufu block 96 | Gli-Sufu confirm inactive | SufuKO cytotox inactive | Wnt3a cs inactive
Cc1cc(/C=N/n2cnnc2)c(C)n1-c1ccc(OCc2ccc(Cl)cc2Cl)cc1	Gli-Sufu block 82 (no result: COUP-TFII inh, NCOA2 inhibitor) | Gli-Sufu confirm 82 | SufuKO cytotox 35 | Wnt3a cs 68
COc1ccc(NC(=S)N2CCC(Cc3ccccc3)CC2)cc1	Gli-Sufu block 62 | Gli-Sufu confirm inactive | SufuKO cytotox inactive | Wnt3a cs inactive
Cn1cccc1C(=O)N1CCN(S(=O)(=O)c2ccc(Cl)s2)CC1	none (no result: NR5A2 inv ag, Gli-Sufu block, SRC1 inh, NCOA3 inh)
O=C(Nc1ccc2oc(-c3ccccc3F)nc2c1)c1ccc2c(c1)OCCO2	none | Gli-Sufu confirm inactive | SufuKO cytotox inactive | Wnt3a cs inactive
CCOC(=O)c1cnc(-n2nc(C)cc2C)nc1NCc1ccc2c(c1)OCO2	none
CC(=O)c1ccc(-n2cc(-c3ccc(C(C)(C)C)cc3)[n+]3c2SCCC3)cc1	Gli-Sufu block 73.4 | Gli-Sufu confirm 64.8 | SufuKO cytotox inactive | Wnt3a cs inactive
COc1cc(NC(c2ccccc2)c2ccccc2)cc(OC)c1OC	none | Gli-Sufu confirm inactive | SufuKO cytotox inactive | Wnt3a cs inactive
CCCN(CCC)Cc1cc2ccccc2c2c1COC2	none
CCN(CC)Cc1cc2ccccc2c2c1COC2	Gli-Sufu block 94.4 | Gli-Sufu confirm inactive | SufuKO cytotox inactive | Wnt3a cs inactive
Cc1nnc(N/N=C/c2cc([N+](=O)[O-])c(N3CCC(C)CC3)cc2N2CCC(C)CC2)n1N	Gli-Sufu block 85.0 | Gli-Sufu confirm 87.5 | SufuKO cytotox 36.4 | Wnt3a cs inactive
Cc1onc(-c2c(F)cccc2Cl)c1C(=O)Nc1ccc(Cl)c(S(=O)(=O)N(C)C)c1	Gli-Sufu block 58 | Gli-Sufu confirm inactive | SufuKO cytotox inactive | Wnt3a cs inactive
CC(C)NC(=O)C1CCN(c2cncnc2)CC1	none (no result: NR5A2 inv ag, Gli-Sufu block, SRC1 inh, NCOA3 inh)
OC1OC2COC(c3ccccc3)OC2C(O)C1O (stereo not drawn)	none (no result: NR5A2 inv ag, Gli-Sufu block, SRC1 inh, NCOA3 inh)
O=C(Nc1ccc(S(=O)(=O)N2CCN(Cc3ccccc3)CC2)cc1)c1cnccn1	Gli-Sufu block 58 | Gli-Sufu confirm 60 | SufuKO cytotox 33 | Wnt3a cs 29
O=C(NNc1nc(=O)c2cccnc2s1)c1ccccc1O	Gli-Sufu block 85 | Gli-Sufu confirm inactive | SufuKO cytotox 27 | Wnt3a cs inactive
Cn1c(=O)c2ccccc2n(C)c1=O	none (no result: NR5A2 inv ag, Gli-Sufu block, SRC1 inh, NCOA3 inh)
Cc1cc(Cl)c(S(=O)(=O)NC(C(=O)O)C(C)C)cc1OCC(=O)NC1CCCCC1 (stereo not drawn)	none
Cc1ccc(C(C)C)c(OCCn2c(=O)oc3ccccc32)c1	Gli-Sufu block 96 | Gli-Sufu confirm inactive | SufuKO cytotox inactive | Wnt3a cs inactive
CCN1/C(=C\C(=S)Nc2ccccc2)Sc2ccccc21	none | Gli-Sufu confirm 55 | SufuKO cytotox inactive | Wnt3a cs inactive
CCOC(CN=c1nc(N(C)C)ss1)OCC	Gli-Sufu block 84 | Gli-Sufu confirm 62 | SufuKO cytotox 30 | Wnt3a cs inactive
Cn1c(=O)c2c(nc(NCCOc3ccc(C(C)(C)C)cc3)n2C)n(C)c1=O	Gli-Sufu block 64 | Gli-Sufu confirm 47 | SufuKO cytotox inactive | Wnt3a cs inactive
O=S(=O)(c1ccc(Br)cc1)c1nc(-c2ccco2)oc1NCC1CCCO1 (stereo not drawn)	Gli-Sufu block 61.8 | Gli-Sufu confirm inactive | SufuKO cytotox inactive | Wnt3a cs inactive
Nc1ccc(O)cc1C(=O)OCC(=O)c1ccc(C2CCCCC2)cc1	Gli-Sufu block 65.8 | Gli-Sufu confirm 66.4 | SufuKO cytotox 32.6 | Wnt3a cs 29.3
COc1ccc(CN2CCN(C(=O)CN3C(=O)C4C5C=CC(C5)C4C3=O)CC2)c(OC)c1OC (stereo not drawn)	Gli-Sufu block 62 | Gli-Sufu confirm inactive | SufuKO cytotox inactive | Wnt3a cs inactive
CC(C)CN(CC(C)C)c1nc(N)c(C#N)c(CC#N)c1C#N	Gli-Sufu block 89 | Gli-Sufu confirm inactive | SufuKO cytotox inactive | Wnt3a cs inactive
O=C(c1cc(COc2ccc3ncccc3c2)on1)N1CCCC(O)C1 (stereo not drawn)	none
Oc1ccc(CN2CCN(c3ccccc3)CC2)c2cccnc12	none (no result: COUP-TFII inh, NCOA2 inhibitor)
OCC1OC(C(N=Nc2ccccc2)=NNc2ccccc2)C(O)C1O (stereo not drawn)	none (no result: NR5A2 inv ag, Gli-Sufu block, SRC1 inh, NCOA3 inh)
O=c1[nH]c(/C=C2\C=Nc3ccccc32)c(O)n1Cc1ccccc1F	Gli-Sufu block 56 | Gli-Sufu confirm 65 | SufuKO cytotox 27 | Wnt3a cs inactive
CC(C)c1ccc(NC(=O)CCCC(=O)NCCc2ccccc2)cc1	none | Gli-Sufu confirm inactive | SufuKO cytotox inactive | Wnt3a cs inactive

Bioassay records (PubChem BioAssay)
